12-hLO inh: qHTS Assay for Inhibitors of 12-hLO (12-human lipoxygenase); Polyunsaturated fatty acid lipoxygenase ALOX12 (Homo sapiens), P18054; purified 12-hLO, xylenol orange hydroperoxide absorbance; Potency, µM (doses to about 57.1 µM), actives largely listed as inhibitors; 150,000 tested, 0.12% active; AID 1452, 2008; also: nearly all actives have a fitted effect of over 55% in size
Target sequence (P18054 whole entry, looked up): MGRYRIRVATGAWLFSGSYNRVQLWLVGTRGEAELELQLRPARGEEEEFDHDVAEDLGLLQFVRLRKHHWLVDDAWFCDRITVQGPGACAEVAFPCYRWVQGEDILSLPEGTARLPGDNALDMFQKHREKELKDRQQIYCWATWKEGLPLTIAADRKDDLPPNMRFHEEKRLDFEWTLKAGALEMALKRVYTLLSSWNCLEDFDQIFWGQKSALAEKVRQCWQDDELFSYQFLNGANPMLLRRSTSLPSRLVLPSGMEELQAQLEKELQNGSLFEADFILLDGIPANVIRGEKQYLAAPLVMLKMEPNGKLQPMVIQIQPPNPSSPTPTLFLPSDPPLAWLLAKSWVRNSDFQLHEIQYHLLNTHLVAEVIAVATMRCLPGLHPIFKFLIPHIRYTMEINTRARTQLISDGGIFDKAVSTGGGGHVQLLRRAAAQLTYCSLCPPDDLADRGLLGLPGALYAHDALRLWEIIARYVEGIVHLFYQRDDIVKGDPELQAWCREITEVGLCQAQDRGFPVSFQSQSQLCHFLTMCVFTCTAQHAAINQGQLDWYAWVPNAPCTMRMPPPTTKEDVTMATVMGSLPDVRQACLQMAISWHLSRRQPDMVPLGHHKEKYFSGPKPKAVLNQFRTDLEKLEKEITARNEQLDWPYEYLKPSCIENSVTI
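Lipoxygenase turnover measured by absorbance at 573 and 405 nm after Fe-XO development. Human 12hLO 150 nM, arachidonate 40 uM, pH 7.0 Hepes buffer with detergent; 15 min compound preincubation, 30 min reaction.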
15-hLO-2 inh: qHTS Assay for Inhibitors of 15-hLO-2 (15-human lipoxygenase 2); Polyunsaturated fatty acid lipoxygenase ALOX15B (Homo sapiens), O15296; Potency, µM (top dose mostly 57.1 µM), usual class: inhibitors; 110,000 tested, 0.56% active; purified 15hLO-2, xylenol orange hydroperoxide absorbance; also: nearly all actives have a fitted effect of over 60% in size
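Purified human 15hLO-2 (50 nM) preincubated 15 min with compound, then 45 uM arachidonic acid for 90 min at RT in 25 mM Hepes pH 7.5, 0.01% Triton X-100. Hydroperoxide detected by Fe-xylenol orange; 573/405 nm absorbance ratio.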
Hits are given with their value; – = inactive; ? = inconclusive; · = no result given; [ ] = remark or other dose. Many of the other results were omitted from the sample, so hits are more common in it than they were. Calls follow the shape of the dose curve; as a rule, active = well fitted curve in the direction sought with a large enough effect; inconclusive = small, poorly fitted or top-dose-only effect, or another doubt; inactive = no such curve, though single readings can be large; an effect the other way counts as inactive or inconclusive.

SMILES	12-hLO inh	15-hLO-2 inh
CN(C)c1ccc(N/C=C/C(=O)c2ccccc2)cc1	–	?
S=C(NCCc1ccccc1)Nc1ccc(Cl)cc1Cl	?	25µM
CCc1ccc(CNc2ccc(N3CCN(C(C)=O)CC3)cc2)cc1	?	13µM
CC(C)c1ccccc1-n1c(SCc2cc(=O)oc3ccc4ccccc4c23)nnc1-c1cccnc1	–	·
C[C@@H]1O[C@@H](n2cc(F)c(=O)[nH]c2=O)[C@H](O)[C@@H]1O	–	–
CCOc1ccc(C2C(C#N)=C(N)SC(N)=C2C#N)c(OCC)c1	–	–[11.4 µM]
Cc1c(Cl)cccc1NC(=S)NCCC(c1ccccc1)c1ccccc1	7.9µM	·
COC1C=CO[C@@]2(C)Oc3c(C)c(O)c4c(O)c(c(C=NN5CCN(C)CC5)c(O)c4c3C2=O)NC(=O)/C(C)=C\C=CC(C)C(O)[C@@H](C)C(O)C(C)[C@H](OC(C)=O)C1C (stereo not given in full)	–	20µM
COC(=O)c1cc(-c2ccc3ccccc3c2)[nH]c(=O)c1C#N	–[11.4 µM]	–[11.4 µM]
C/C(=N\NC(=S)NCCc1ccccc1)c1ccc(C)cc1	14µM	·
C/C(C[n+]1ccccc1)=N\N=C(N)N	–[11.4 µM]	–[11.4 µM]
COc1ccccc1-n1c(SCC(=O)Nc2ccc(C)cc2)nc(O)cc1=O	0.079µM	–
COc1ccc(N2CSC3=C(C#N)C(c4ccc(OC)c(OC)c4)CC(=O)N3C2)c(OC)c1 (stereo not given)	–	?
COCC(=O)Nc1ccc(C(C)C)cc1	–	–
CC(=O)Nc1cc(CN2CCCCC2)c(O)c2ncccc12	–[11.4 µM]	–[11.4 µM]
CCN(CC)C(=O)CSc1nc(O)cc(=O)n1-c1ccccc1OC	–	–
Cc1[nH]c(N)nc(=S)c1CCC(=O)O	–[11.4 µM]	–[11.4 µM]
COC(=O)C1=C(C(=O)OC)[C@@H]2N(C)c3ccccc3[C@@]23C[C@@H](CO)N(C(=O)c2cc(C)oc2C)C3=N1	–[11.4 µM]	·
O=C1N=C(c2ccccc2)S/C1=C\c1cccs1	–	10µM
CC(C)(C)c1cc(/C=C(\C#N)C(N)=S)cc(C(C)(C)C)c1O	–	13µM
Cc1[nH]n(-c2ccccc2)c(=O)c1C=Nc1cccc2cccnc12	–	·
CC(=O)[C@@]1(O)CC[C@@H]2[C@@H]3CCC4=CC(=O)CC[C@@]4(C)[C@H]3CC[C@]21C	–	–
CCOC(=O)c1c(C)oc2c1c(C(c1cccnc1)N1CCN(C)CC1)c(O)c1ccccc12 (stereo not given)	–	–
O=C1/C(=C\c2ccco2)SC(=S)N1c1ccccc1	–	·
CCCCC/C=C\C/C=C\C/C=C\CCCCCCC(=O)NCCCC(=O)O	–	·
SMILES	12-hLO inh	15-hLO-2 inh
CCOc1cc(N2CCOCC2)c(OCC)cc1NC(=O)c1ccc(=O)n(Cc2ccccc2)n1	–	–
CC(=O)N1CCN(c2ccc(NCc3ccc(C)cc3)cc2)CC1	18µM	10µM
Nc1nc2c(c(=O)[nH]1)N[C@H](CCNc1ccc(C(=O)O)cc1)CN2	–[11.4 µM]	–[11.4 µM]
O=C(COc1ccc(Br)cc1)N1CCN(c2ccc([N+](=O)[O-])c(N3CCCCC3)c2)CC1	–	·
COc1ccc(C(=O)N/N=C/c2cc3ccccc3[nH]c2=S)cc1	18µM	?
COc1ccc(C(=O)N/N=C/c2cccc3cccnc23)cc1	–	–
CCCCCCCCCCCCCCCCCC(=O)O[C@H](CC(=O)O)C[N+](C)(C)C	–	–
COc1ccc(NC(=O)CSc2nc(O)cc(=O)n2-c2ccccc2OC)cc1	7.1µM	–
N#CC1=C2SCN(Cc3ccco3)CN2C(=O)CC1c1ccccc1F (stereo not given)	–	?
CCCCCCCCCCCCC1CO1 (stereo not given)	–	–
Cc1ccc(NC(=O)COc2ccc(/C(N)=N/O)cc2)cc1C	–	·
O=C(NC1CCN(Cc2ccccc2)C1)c1ccc(Cc2nc3ccccc3[nH]2)cc1 (stereo not given)	–	·
CCOc1cc(-c2cc(-c3ccc(C)o3)nc(N)c2C#N)ccc1O	–	?
Cc1ccc(S(=O)(=O)c2c(N)n(/N=C/c3ccco3)c3nc4ccccc4nc23)cc1	–	–
CN(C)CC[C@@H](C(=O)C(C)(C)C)c1ccccn1	–[11.4 µM]	–[11.4 µM]
CN1CSC2=C(C#N)C(c3cccc(OCc4ccccc4)c3)CC(=O)N2C1 (stereo not given)	–	?
COC(=O)C1=C(C(=O)OC)[C@@H]2N(Cc3ccccc3)c3ccccc3[C@@]23C[C@@H](C(=O)OC)N(S(=O)(=O)c2ccc([N+](=O)[O-])cc2)C3=N1	–[11.4 µM]	·
O=C(/C=C/c1ccc(O)c(O)c1)OCCc1ccccc1	?	10µM
CCC(C)c1ccc(O)c(N)c1 (stereo not given)	–	?
C[C@H](CN(C)C)C(O)(c1ccccc1)c1ccccc1	–[11.4 µM]	–[11.4 µM]
COc1ccc(OC)c(NC(=O)NC2(C(F)(F)F)Oc3ccccc3O2)c1	–	10µM
CCOc1ccccc1N1CSC2=C(C#N)C(c3c(OC)ccc4ccccc34)CC(=O)N2C1 (stereo not given)	?	10µM
COC(=O)C1=C(C(=O)OC)[C@@H]2N(C)c3ccccc3[C@@]23C[C@@H](C(=O)OC)N(S(=O)(=O)c2ccc(C(F)(F)F)cc2)C3=N1	–[11.4 µM]	·
C/C(=N\NC(=S)NCCc1ccccc1)c1ccc(C#N)cc1	–	?
Cc1cc(/C=N/NC(=O)Cn2c3ccccc3c(=O)c3ccccc32)c(C)n1-c1ccccc1	–	4µM
SMILES	12-hLO inh	15-hLO-2 inh
COc1ccc(N2CSC3=C(C#N)C(c4cccs4)CC(=O)N3C2)cc1 (stereo not given)	?	20µM
O=C1N=C(N2CCN(c3ccccc3)CC2)S/C1=C/c1cccs1	–	·
COc1cc(N=c2ssnc2Cl)cc(OC)c1OC	?	25µM
O=[N+]([O-])c1ccc2c(c1)c(S(=O)(=O)O)cc1nonc12	–[11.4 µM]	–[11.4 µM]
CCCCC1=CC2=C(OC(C)=O)C(=O)C(C)(OC(=O)c3ccc(Cl)nc3)C(=O)C2=CO1 (stereo not given)	–	·
Cc1ccc(C(=O)NCc2ccc(N3CCN(C(=O)OC(C)(C)C)CC3)cc2)cc1	–	–
O=C(O)C1=CC(=C(c2ccc(O)c(C(=O)O)c2)c2ccc(O)c(C(=O)O)c2)C=CC1=O	?	7.9µM
CO[C@H]1/C=C/O[C@@]2(C)Oc3c(C)c(O)c4c(O)c(c(/C=N/N5CCN(C)CC5)c(O)c4c3C2=O)NC(=O)/C(C)=C\C=C\[C@H](C)[C@H](O)[C@@H](C)[C@@H](O)[C@@H](C)[C@H](OC(C)=O)[C@@H]1C	–	?
CN1c2ccccc2N(C)C1(C)c1cccc2ccccc12	–	·
Cn1cccc1/C=N/n1c(-c2ccc(C(C)(C)C)cc2)n[nH]c1=S	?	10µM
CC1CCN(C(=O)N2c3ccccc3Sc3ccccc32)CC1	–	–
